# Assay results: PubChem BioAssay AID493201 (National Center for Advancing Translational Sciences (NCATS), 2011)
# Results filed as inconclusive are left out. A number with no mark means an inactive call. The source made the active and inactive calls. Calls come from the whole dose curve; as a rule, active = well fitted activation curve with a large enough effect; inconclusive = small, poorly fitted or top-dose-only effect; inactive = no such curve, though single readings can be large or run the other way.
# Test: qHTS Assay for Identifying a Potential Treatment of Ataxia-Telangiectasia: Secondary assay (no NCS) hit validation;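 note: phosphorylated KAP1 signal as a proxy for ATM-like kinase activity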; for activation: 0% is about no effect
# Settings: A-T patient fibroblasts, AlphaLISA, no DNA damage added, 90 min; series mostly up to 76.9 µM; activation: at the top concentration
# Source text: NIH Chemical Genomics Center [NCGC]
# NIH Molecular Libraries Probe Centers Network [MLPCN]
# Assay Submitter (PI): Wei Zheng and Yosef Shiloh
# Ataxia-telangiectasia (A-T) is a devastating and progressive disease for which, there is no cure. Although A-T is a multisystem disease, it is stereotyped characterized by its neurological symptoms such as truncal ataxia, due to cerebellar cortical degeneration of the Purkinje and granule cells. Other symptoms of A-T are telangiectasias (dilated blood vessels), primary immunodeficiency, marked sensitivity to ionizing radiation (IR), chromosomal instability and predisposition to cancer.
# The underlying genetic cause of A-T is null mutations in the ATM (A-T mutated) gene. ATM is a nuclear serine/threonine kinase that functions as a master regulator of the cellular responses to double strand breaks (DSBs) in the DNA. Upon activation by DSBs, ATM phosphorylates a plethora of downstream targets, including KAP-1 on […]. KAP-1 phosphorylation occurs shortly in response to DSBs and mediates global chromatin relaxation, which facilitates DSB repair. To screen for small molecules that will compensate for the loss of ATM in cells derived from A-T patients, we monitored KAP-1 phosphorylation as a readout for ATM-like activity using an AlphaLISA assay. This secondary assay omits NCS, which creates double-stranded DNA breaks.
# Step,Parameter,Value,Description
# 1. Cell Plating, 3 ul, 500 cells/well in OPTI-MEM, 1% FBS, 1% Pen/Strep
# 3. Library compounds, 23 nl, 76.7 - 0.61uM dilution series final concentration
# 4. Incubation, 60 min, 37C, 5% CO2, 95% humidity
# 6. Incubation, 30 min, 37C, 5% CO2, 95% humidity
# 7. Reagent, 1 ul, Premixed detection reagents and lysis buffer
# 8. Reagent, 1 ul, 0.6% Antifoam A
# 9. Incubation, 6 hr, 25C, 95% humidity
# 10. Readout, EnVision, EnVision plate reader. AlphaScreen 1536-well protocol
# Cells were plated using medium-binding white solid-bottom tissue culture treated Kalypsys plates. Multidrop dispense of 3 uL of F2112 (hTERT immortalized A-T patient fibroblast cells). Detection reagent and lysis buffer was 3.75nM Rab-a-pKAP1 antibody bound to 75 ng/ul AlphaScreen SA donor bead, 3.75 nM Biot-M-a-KAP1 antibody bound to AlphaLISA protein A acceptor bead, 0.5x protease inhibitor cocktail and 0.25x PerkinElmer lysis buffer. EnVision protocol for 1536-well AlphaScreen read (30ms excitation, 100ms read), about 10 min/plate.
# Potency is the fitted concentration of half-maximal effect.
Structure (SMILES),activation [%],Potency
O=C1Nc2ccccc2C1Cc1nc2ccccc2c(=O)n1-c1ccccc1 (stereo not drawn),16.9,
S=c1[nH]nc(Cn2c(-c3ccccn3)nc3ccccc32)n1-c1ccc2c(c1)OCCO2,,41.2 µM (active)
C/C=C/c1ccc2c(c1)OCO2,58.1,
Cc1cc(O)c2c(c1)C(=O)C13C(=C2O)C(=O)[C@H]2[C@@H](O)[C@@H]1[C@H]1[C@H](O)[C@@H]3C(=O)C3=C(O)c4c(O)cc(C)cc4C(=O)C312 (stereo partly drawn),10.8,
CC(C)c1ccc(-n2c(O)c(C=NC(CCS(C)=O)C(=O)O)c(=O)[nH]c2=S)cc1 (stereo not drawn),-11.9,
Cc1ccc(C)c(NP(=O)(Oc2ccccc2)Oc2ccccc2)c1,13.9,
Cc1ccc(-n2c(O)c(C=NCC3CCCO3)c(=O)[nH]c2=O)c(C)c1 (stereo not drawn),12.2,
CN1CCCC(C(O)(c2ccccc2)c2ccccc2)C1 (stereo not drawn),18.6,
Cc1cccc(N2C(=O)NC(=O)/C(=C\C=C\c3ccco3)C2=O)c1,0,
CCCCC(=O)N/N=C/c1c(O)n(CCC2=CCCCC2)c(=O)[nH]c1=O,,14.6 µM (active)
CN1CCN(c2ccc([N+](=O)[O-])c3no[n+]([O-])c23)CC1,3.23,
CCN(CC)S(=O)(=O)c1ccc(C(=O)NC2CN3CCC2CC3)cc1 (stereo not drawn),-4.35,
CCN1C(=O)N(CC)C(=O)C2(Cc3ccccc3N3CCN(c4ccccc4)CC32)C1=O (stereo not drawn),-9.68,
Cc1nc2ccccc2c(=O)n1-c1ccc(F)cc1F,33.3,
CCc1ccc(N2C(=O)NC(=O)/C(=C\C=C\c3ccco3)C2=O)cc1,-11,
COC(=O)C1=C(c2ccc(OCc3ccccc3)cc2)C[C@@H]2CC[C@H]1N2C(=O)NCc1cccc(C(F)(F)F)c1,,4.12 µM (active)
CC1(C)C[C@H]2C=C(C=O)[C@]3(C=O)C[C@]3(C)[C@H]2C1,-1.69,
CCN(CC)S(=O)(=O)c1cccc(N=Nc2c(O)n(CC)c(=S)n(CC)c2=O)c1,,18.4 µM (active)
